proKLK7 act: proKLK7 (human) activation, primary screen. activation, % at 7 µM. 370,000 compounds, 0.9% hits. P49862. purified proKLK7, EDANS-DABCYL substrate fluorescence; 100% is mature enzyme control, 0% vehicle. AID 652039;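 active = activation above the mean of all tested compounds plus 3 SD, computed per campaign excluding outliers beyond control limits, cut at about 13% in these data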
ADAM17 inh: ADAM17 inhibition, QFRET primary screen | P78536 | inhibition, % at 6.95 µM | 370,000 compounds, 0.83% hits | recombinant ADAM17, EDANS/DABCYL FRET peptide cleavage;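 active = inhibition above the mean of compounds lying between control limits plus 3 SD, set per campaign, cut at about 8.5% in these data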;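 also: 0% = DMSO-only wells as the low control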
Target sequence (P78536 215-824 limits assumed): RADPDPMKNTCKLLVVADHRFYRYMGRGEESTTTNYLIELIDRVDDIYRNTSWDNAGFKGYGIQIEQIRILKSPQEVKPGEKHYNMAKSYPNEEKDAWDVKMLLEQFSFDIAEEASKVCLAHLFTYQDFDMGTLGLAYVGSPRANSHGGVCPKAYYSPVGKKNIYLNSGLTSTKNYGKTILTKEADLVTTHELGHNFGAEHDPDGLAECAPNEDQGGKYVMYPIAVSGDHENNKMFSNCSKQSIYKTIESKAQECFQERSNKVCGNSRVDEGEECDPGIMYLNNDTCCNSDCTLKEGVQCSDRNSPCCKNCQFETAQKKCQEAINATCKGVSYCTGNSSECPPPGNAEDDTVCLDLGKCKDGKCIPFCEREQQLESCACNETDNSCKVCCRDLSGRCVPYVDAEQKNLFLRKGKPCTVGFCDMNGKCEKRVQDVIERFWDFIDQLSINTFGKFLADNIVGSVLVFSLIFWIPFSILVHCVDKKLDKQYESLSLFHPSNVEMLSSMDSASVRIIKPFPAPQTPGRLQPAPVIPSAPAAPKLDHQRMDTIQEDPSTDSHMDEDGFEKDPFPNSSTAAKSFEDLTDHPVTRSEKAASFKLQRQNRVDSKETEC
GRIN3A LBD mod: NR3A (human) ligand-binding domain modulation; NR3A LBD differential scanning fluorimetry, Tm shift; 0% = protein alone, 100% = glycine-bound protein; Tm shift relative to glycine control, % at 25 µM; 340,000 compounds, 2.5% hits;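 active = melting temperature shift of at least 10% of the positive control shift, at one fixed dose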
AHR act: human AHR activation | P35869 | AHR-responsive luciferase reporter cells, luminescence | activation, % at 5 µM | 320,000 compounds, 2.5% hits; in the data active = activation above about 47%;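 also: 0% = vehicle wells and 100% = reference agonist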
rCAG binder: molecules binding r(CAG) RNA repeats; r(CAG) RNA repeat, TO-PRO-1 dye displacement fluorescence; inhibition, % at 3 µM; 370,000 compounds, 1.3% hits; AID 651821;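 active = inhibition above the plate cutoff, the mean of all test compounds on that plate plus 3 SD, cut at about 35% in these data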;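 also: 0% = DMSO alone and 100% = 100 µM mitoxantrone as full dye displacement; higher means more dye released from RNA so lower well fluorescence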
ADAM10 inh: inhibits human ADAM10; O14672; recombinant ADAM10, EDANS/DABCYL FRET peptide cleavage, 3 h; inhibition, % at 7 µM; 370,000 compounds, 0.62% hits; AID 720582;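 active = inhibition above a per-campaign cutoff equal to the mean of compounds falling between control-based bounds plus 3 SD, cut at about 20% in these data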;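 also: 0% = DMSO wells while the 100% control is not disclosed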
AHR act cf: human AHR activation, confirmation; shares compounds with AHR act; human cells, AHR-responsive luciferase reporter, luminescence; 2,300 compounds, 87% hits; activation, % at 9 µM; in the data active = activation above about 49%;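 also: HepG2 hepatoma cells carrying a DRE-driven firefly luciferase reporter; 0% = vehicle wells and 100% = reference agonist wells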
PXR act counter: activates human PXR in AHR activator counter-screen | shares compounds with AHR act | cell-based PXR reporter, luciferase luminescence | activation, % at 11.6 µM | 2,300 compounds, 88% hits | AID 434939; in the data active = activation above about 11%;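 also: human hepatoma DPX-2 cells expressing full-length human PXR; 0% = DMSO and 100% = reference agonist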
The depositor's hits bear a star. Compounds with a hit are over-represented: about 7% of the library has one in this group of screens.

`O=C(NCc1ccncc1)[C@@H]1CCCN1C(=O)[C@H]1CCCN1C(=O)c1c(F)cccc1F` gave proKLK7 act -0.9, ADAM17 inh -3.5, rCAG binder -1.9 and ADAM10 inh -2.3.
Screening COc1ccc(NC(=O)c2cc3c([nH]c4ccccc43)c(C)n2)cc1 returned proKLK7 act 0.7, ADAM17 inh -2.1, GRIN3A LBD mod 6.9, AHR act 85.3*, rCAG binder 4.6, ADAM10 inh 3.1, AHR act cf 88.4* and PXR act counter 14.8*.
For Cc1ccc([N+](=O)[O-])cc1S(=O)(=O)NCc1cccnc1 the results were proKLK7 act -0.6, ADAM17 inh 0.8, GRIN3A LBD mod 3.5, AHR act -1.5, rCAG binder -0.5 and ADAM10 inh -0.8.
Screening CCCN(CC1CC1)C(=O)CN1C(=O)C2CCCCN2C(=O)c2ccccc21 (stereo not given) returned proKLK7 act -0.1, ADAM17 inh -2.4, rCAG binder -0.4 and ADAM10 inh -10.8.
Screening CC(C)[C@H](NS(=O)(=O)c1ccc(F)cc1F)C(=O)N1CCC[C@H]1C(=O)NCCc1ccccc1Cl returned proKLK7 act 0.5, ADAM17 inh -4.1, rCAG binder -1.9 and ADAM10 inh -0.8.
CC1(C)CC(=O)C=C(c2ccc(-c3ccccc3)cc2)C1 was read as proKLK7 act -0.1, ADAM17 inh 0.5, GRIN3A LBD mod -1.0, AHR act -0.3, rCAG binder -1.1 and ADAM10 inh -4.3.
Cc1c(C(=O)NCc2ccccc2CN2CCCC2)oc2c(F)cccc12 was read as proKLK7 act -0.6, ADAM17 inh -2.1, GRIN3A LBD mod 1.1, AHR act 80.3*, rCAG binder 5.5, ADAM10 inh -5.8, AHR act cf 95.4* and PXR act counter 38.5*.
C=CCn1c(O)c(N=NC(=O)CNC(=O)c2ccncc2)c2ccccc21 was read as proKLK7 act 0.6, ADAM17 inh -2.9, GRIN3A LBD mod -1.9, AHR act 99.5*, rCAG binder -0.1, ADAM10 inh 2.7, AHR act cf 70.5* and PXR act counter 42.6*.
For C=CCCC(=O)Nc1nc(C)c(-c2csc(Nc3cccc(OC)c3)n2)s1 the results were proKLK7 act -0.8, ADAM17 inh -1.6, GRIN3A LBD mod -1.6, AHR act 300.8*, rCAG binder 23.3, ADAM10 inh 5.9, AHR act cf 100.2* and PXR act counter 13.9*.
Screening COc1ccc(/C=C2\CCCC3C2=NN(C(=O)c2ccco2)C3c2ccc(OC)c(OC)c2)cc1OC (stereo not given) returned proKLK7 act 0.3, ADAM17 inh -2.3, GRIN3A LBD mod -2.5, AHR act 3.5, rCAG binder -1.1 and ADAM10 inh -2.3.
`c1ccc(-c2csc3nnc(SCc4ccc5c(c4)OCO5)n23)cc1` gave proKLK7 act 0.6, ADAM17 inh 0.3, GRIN3A LBD mod -0.3, AHR act 83.7*, rCAG binder 1.5, ADAM10 inh 0.4, AHR act cf 48.1* and PXR act counter 130.4*.
`COc1ccccc1-c1nnc(SCC(=O)Nc2ccc(S(N)(=O)=O)cc2)n1C` gave proKLK7 act -0.1, ADAM17 inh -1.7, GRIN3A LBD mod 0.9, AHR act 1.4, rCAG binder -0.5 and ADAM10 inh -9.4.
`Cc1c(=O)n(OCc2ccccc2)c2ccccc2[n+]1[O-]` gave proKLK7 act 1.1, ADAM17 inh -11.1, GRIN3A LBD mod -1.0, AHR act 176.9*, rCAG binder -1.9, ADAM10 inh -19.6, AHR act cf 200.8* and PXR act counter 47.2*.
Cc1ccc(Nc2ccc(C(N)=O)cc2[N+](=O)[O-])cc1C was read as proKLK7 act -0.5, ADAM17 inh -3.1, GRIN3A LBD mod -1.0, AHR act 7.4, rCAG binder 2.1 and ADAM10 inh -0.7.
`CCn1cc(Br)c(C(=O)Nc2ccc(Cl)cc2Cl)n1` gave proKLK7 act 0.2, ADAM17 inh -1.2, GRIN3A LBD mod -5.9, AHR act 81.8*, rCAG binder 1.6, ADAM10 inh 4.2, AHR act cf 126.5* and PXR act counter 11.3*.
CCc1nnc(NC(=O)c2sc3nc4c(cc3c2N)CCCCC4)s1 was read as proKLK7 act -23.2, ADAM17 inh -112.3, GRIN3A LBD mod -2.9, AHR act 123.7*, rCAG binder 30.7, ADAM10 inh -467.1, AHR act cf 29.2 and PXR act counter 35.7*.
Screening Cc1ccccc1/C=c1\s/c(=C\C(=O)C(C)(C)C)[nH]c1=O returned proKLK7 act -0.5, ADAM17 inh 7.7, GRIN3A LBD mod -8.0, AHR act 119.2*, rCAG binder 7.5, ADAM10 inh 15.2, AHR act cf 76.4* and PXR act counter 104.9*.
For Cc1noc(C)c1NC(=O)Nc1ccc2c(c1)C(=O)N([C@@H](C)CO)C[C@@H](C)[C@H](CN(C)S(=O)(=O)c1ccc(F)cc1)OCCCC[C@H](C)O2 the results were ADAM17 inh -1.4 and ADAM10 inh 0.1.
COc1ccccc1C(=O)Nc1ccc2c(C)cc(=O)oc2c1 was read as proKLK7 act 0.4, ADAM17 inh -12.3, GRIN3A LBD mod -4.6, AHR act 97.8*, rCAG binder 0.1, ADAM10 inh -7.0, AHR act cf 98.3* and PXR act counter 40.6*.
COc1ccc(CNC(=O)CSc2nnc3c(n2)[nH]c2ccc(F)cc23)cc1 was read as proKLK7 act -0.4, ADAM17 inh -2.9, GRIN3A LBD mod 1.4, AHR act 0.4, rCAG binder 2.6 and ADAM10 inh 2.3.
`Cn1nc(C(=O)Nc2ccccc2N2CCCC2)c2ccccc2c1=O` gave proKLK7 act 0.0, ADAM17 inh 1.9, GRIN3A LBD mod 1.5, AHR act 114.0*, rCAG binder 0.6, ADAM10 inh 4.0, AHR act cf 81.8* and PXR act counter 73.9*.
CCOC(=O)C1=CCC(c2ccc([N+](=O)[O-])cc2)N(S(=O)(=O)c2ccc(C)cc2)C1 (stereo not given) was read as proKLK7 act 0.4, ADAM17 inh 5.8, rCAG binder 6.1 and ADAM10 inh 17.8.
CC12CCC=CC1=C(C=O)C1C2CCC2(C)C(O)CCC12 (stereo not given) was read as proKLK7 act 0.0, ADAM17 inh -5.3, GRIN3A LBD mod -3.0, rCAG binder 1.5 and ADAM10 inh -8.7.
CC(C)C(=O)Nc1ccc(Cl)cc1-c1nc2ccccc2[nH]c1=O was read as proKLK7 act -3.9, ADAM17 inh -6.7, GRIN3A LBD mod -1.5, AHR act 79.4*, rCAG binder -3.3, ADAM10 inh -14.2, AHR act cf 75.6* and PXR act counter 12.1*.
CCCC(=O)Nc1nc(C)c(-c2csc(Nc3cc(OC)ccc3OC)n2)s1 was read as proKLK7 act -0.5, ADAM17 inh 5.2, GRIN3A LBD mod -0.2, AHR act 85.0*, rCAG binder 21.9, ADAM10 inh 0.8, AHR act cf 75.9* and PXR act counter 45.0*.
CN(C)S(=O)(=O)c1ccc(C(=O)Nc2nnc(-c3ccco3)o2)cc1 was read as proKLK7 act -0.3, ADAM17 inh 3.1, GRIN3A LBD mod -2.2, AHR act 7.4, rCAG binder 3.6 and ADAM10 inh -2.4.

Source: PubChem BioAssay
